Results published in the supplement of paper PMC11006884.
Targets with a hit are over-represented here; the source holds about 6,500 in all. About 2% of all pairs of compound and target were hits.

compound: COC(=O)C#Cc1ccccc1 [methyl 3-phenylpropiolate]; experiment: log2 ratio of iodoacetamide-alkyne labeling of the cysteine site, DMSO over compound (competition); higher = stronger covalent engagement of the cysteine by the compound, active = 1 or more; details: 500 µM; treatment time 1 h; system: HEK293T cell lysate
How it was run: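 HEK293T lysate (2 mg/mL) was incubated with electrophile (500 µM) or vehicle for 1 h at ambient temperature and then with iodoacetamide alkyne for 1 h. Labelled proteins were clicked to sCIP-TMT reagents, pooled, digested, enriched on streptavidin and measured by Orbitrap Eclipse LC-MS/MS with FAIMS, with FragPipe quantification. The per-cysteine log2 competition ratio is mean control-channel reporter intensity over mean compound-channel reporter intensity. Across three replicates with duplicate channels, cysteines quantified in only one replicate were excluded.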

Sequence of UniProt P27707 (P27707 whole entry, looked up): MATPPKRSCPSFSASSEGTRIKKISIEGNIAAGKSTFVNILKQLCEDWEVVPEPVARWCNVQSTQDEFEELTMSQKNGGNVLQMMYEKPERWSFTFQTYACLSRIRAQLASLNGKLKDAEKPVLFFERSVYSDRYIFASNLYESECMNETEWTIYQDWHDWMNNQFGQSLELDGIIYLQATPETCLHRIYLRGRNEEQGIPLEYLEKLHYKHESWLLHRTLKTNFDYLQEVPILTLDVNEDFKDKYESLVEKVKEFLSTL
Sequence of UniProt P52272 (P52272 whole entry, looked up): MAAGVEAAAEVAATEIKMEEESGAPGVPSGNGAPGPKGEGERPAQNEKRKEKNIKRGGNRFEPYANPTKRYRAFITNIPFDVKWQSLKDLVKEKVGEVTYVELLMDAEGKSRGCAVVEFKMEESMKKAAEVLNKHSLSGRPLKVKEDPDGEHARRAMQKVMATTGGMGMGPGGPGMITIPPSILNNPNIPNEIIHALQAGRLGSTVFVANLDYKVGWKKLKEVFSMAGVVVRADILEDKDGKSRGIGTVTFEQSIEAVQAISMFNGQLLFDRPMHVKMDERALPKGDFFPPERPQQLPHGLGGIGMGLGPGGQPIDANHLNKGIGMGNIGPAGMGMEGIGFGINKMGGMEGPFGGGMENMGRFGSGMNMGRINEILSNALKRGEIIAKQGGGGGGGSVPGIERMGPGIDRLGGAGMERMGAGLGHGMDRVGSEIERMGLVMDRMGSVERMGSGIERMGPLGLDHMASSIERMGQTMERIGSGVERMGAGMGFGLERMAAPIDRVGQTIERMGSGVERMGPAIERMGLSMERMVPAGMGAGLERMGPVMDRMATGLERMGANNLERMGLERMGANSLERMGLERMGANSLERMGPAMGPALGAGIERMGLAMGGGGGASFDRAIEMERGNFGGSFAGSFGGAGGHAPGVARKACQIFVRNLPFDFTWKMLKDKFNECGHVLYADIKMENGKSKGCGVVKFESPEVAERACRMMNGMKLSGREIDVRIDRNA
Sequence of UniProt P43246 (P43246 whole entry, looked up): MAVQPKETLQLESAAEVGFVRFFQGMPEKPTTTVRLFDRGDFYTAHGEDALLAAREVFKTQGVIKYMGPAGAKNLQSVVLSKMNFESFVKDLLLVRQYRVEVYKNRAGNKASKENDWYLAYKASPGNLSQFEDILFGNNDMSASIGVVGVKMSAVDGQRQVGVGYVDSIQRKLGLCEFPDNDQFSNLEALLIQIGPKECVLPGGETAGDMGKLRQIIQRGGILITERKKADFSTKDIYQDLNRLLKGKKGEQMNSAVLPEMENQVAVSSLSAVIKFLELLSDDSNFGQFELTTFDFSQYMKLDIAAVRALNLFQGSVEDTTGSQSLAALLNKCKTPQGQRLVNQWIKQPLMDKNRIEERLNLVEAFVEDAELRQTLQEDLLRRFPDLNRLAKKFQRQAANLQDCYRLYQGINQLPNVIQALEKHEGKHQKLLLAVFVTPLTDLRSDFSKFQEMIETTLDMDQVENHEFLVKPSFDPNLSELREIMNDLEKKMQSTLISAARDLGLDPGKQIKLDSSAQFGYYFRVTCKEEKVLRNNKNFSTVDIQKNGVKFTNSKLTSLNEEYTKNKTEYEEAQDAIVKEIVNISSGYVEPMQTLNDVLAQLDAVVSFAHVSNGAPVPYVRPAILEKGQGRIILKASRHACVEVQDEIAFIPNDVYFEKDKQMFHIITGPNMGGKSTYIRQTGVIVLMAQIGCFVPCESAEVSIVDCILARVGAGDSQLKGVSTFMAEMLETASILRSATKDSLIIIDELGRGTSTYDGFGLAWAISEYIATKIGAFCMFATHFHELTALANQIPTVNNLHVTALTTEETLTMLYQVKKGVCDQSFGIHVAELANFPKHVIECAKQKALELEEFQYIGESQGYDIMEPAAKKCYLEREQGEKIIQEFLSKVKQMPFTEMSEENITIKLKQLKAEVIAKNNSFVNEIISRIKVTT
Sequence of UniProt P50991 (P50991 whole entry, looked up): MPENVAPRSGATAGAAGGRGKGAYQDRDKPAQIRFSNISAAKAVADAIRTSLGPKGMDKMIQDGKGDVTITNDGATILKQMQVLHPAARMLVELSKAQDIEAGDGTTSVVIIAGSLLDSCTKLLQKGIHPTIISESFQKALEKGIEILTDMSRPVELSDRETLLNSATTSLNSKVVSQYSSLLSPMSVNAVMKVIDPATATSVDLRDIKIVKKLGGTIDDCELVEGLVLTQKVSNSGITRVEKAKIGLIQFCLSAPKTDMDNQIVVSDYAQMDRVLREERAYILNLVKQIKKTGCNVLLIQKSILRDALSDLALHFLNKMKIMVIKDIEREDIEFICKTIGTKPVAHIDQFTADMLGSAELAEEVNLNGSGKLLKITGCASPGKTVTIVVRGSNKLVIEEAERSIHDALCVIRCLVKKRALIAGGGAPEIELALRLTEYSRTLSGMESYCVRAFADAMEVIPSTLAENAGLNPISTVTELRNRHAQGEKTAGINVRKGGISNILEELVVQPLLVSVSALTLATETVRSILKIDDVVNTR
Sequence of UniProt O95835 (O95835 whole entry): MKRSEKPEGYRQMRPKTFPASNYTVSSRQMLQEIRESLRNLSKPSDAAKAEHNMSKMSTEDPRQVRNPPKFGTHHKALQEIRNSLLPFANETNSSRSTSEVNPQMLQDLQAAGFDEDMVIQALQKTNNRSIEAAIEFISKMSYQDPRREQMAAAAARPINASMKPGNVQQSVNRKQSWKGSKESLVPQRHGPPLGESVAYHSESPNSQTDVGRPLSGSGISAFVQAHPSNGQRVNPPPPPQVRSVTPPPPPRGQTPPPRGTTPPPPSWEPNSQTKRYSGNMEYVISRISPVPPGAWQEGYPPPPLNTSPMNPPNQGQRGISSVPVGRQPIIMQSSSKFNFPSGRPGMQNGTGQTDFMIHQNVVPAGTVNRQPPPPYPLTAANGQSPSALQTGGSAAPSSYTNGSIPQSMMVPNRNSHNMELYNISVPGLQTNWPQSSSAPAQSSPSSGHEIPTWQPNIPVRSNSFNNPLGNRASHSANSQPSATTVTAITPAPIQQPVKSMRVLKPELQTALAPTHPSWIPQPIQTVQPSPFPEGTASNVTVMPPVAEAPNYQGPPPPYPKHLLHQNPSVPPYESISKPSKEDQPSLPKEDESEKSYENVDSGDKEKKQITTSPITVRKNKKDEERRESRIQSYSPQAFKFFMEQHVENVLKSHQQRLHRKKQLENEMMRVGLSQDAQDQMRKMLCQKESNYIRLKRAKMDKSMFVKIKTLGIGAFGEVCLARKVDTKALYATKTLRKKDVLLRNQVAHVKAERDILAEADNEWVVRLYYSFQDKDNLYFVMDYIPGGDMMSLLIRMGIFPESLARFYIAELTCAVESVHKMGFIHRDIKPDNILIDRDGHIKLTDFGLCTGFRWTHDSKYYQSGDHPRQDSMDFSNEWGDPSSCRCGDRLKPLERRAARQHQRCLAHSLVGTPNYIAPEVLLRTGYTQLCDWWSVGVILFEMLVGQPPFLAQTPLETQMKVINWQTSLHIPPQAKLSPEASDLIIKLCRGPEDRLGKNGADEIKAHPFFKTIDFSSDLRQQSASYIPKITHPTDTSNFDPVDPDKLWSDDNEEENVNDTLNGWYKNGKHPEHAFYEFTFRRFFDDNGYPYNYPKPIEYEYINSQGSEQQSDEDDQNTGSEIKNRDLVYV
Sequence of UniProt P18085 (P18085 whole entry, looked up): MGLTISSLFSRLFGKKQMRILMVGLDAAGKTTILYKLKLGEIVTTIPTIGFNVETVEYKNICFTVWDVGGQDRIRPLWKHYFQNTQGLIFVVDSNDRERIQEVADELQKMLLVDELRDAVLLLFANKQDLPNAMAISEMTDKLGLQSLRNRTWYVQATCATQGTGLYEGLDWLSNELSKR
Sequence of UniProt P46459 (P46459 whole entry, looked up): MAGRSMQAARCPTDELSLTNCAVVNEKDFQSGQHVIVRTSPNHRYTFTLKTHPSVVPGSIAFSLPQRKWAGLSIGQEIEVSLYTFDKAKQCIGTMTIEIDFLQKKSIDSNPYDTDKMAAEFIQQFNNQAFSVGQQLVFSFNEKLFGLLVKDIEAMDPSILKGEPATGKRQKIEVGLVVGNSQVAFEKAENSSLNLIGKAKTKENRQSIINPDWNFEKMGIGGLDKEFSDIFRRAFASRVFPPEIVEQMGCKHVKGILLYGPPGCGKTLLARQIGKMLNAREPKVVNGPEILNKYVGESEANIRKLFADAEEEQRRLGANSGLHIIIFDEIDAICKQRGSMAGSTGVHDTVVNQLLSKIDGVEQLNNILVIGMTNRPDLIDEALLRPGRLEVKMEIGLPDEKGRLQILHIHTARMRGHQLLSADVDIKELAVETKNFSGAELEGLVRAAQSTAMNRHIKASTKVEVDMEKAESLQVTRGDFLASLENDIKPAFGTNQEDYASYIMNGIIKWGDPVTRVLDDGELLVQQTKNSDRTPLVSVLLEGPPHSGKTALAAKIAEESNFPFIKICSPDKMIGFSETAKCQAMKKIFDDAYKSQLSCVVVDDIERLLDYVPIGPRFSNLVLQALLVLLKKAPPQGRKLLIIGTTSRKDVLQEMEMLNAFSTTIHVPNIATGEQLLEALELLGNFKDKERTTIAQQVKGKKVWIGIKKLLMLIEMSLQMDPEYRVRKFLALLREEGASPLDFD
Sequence of UniProt P22087 (P22087 whole entry, looked up): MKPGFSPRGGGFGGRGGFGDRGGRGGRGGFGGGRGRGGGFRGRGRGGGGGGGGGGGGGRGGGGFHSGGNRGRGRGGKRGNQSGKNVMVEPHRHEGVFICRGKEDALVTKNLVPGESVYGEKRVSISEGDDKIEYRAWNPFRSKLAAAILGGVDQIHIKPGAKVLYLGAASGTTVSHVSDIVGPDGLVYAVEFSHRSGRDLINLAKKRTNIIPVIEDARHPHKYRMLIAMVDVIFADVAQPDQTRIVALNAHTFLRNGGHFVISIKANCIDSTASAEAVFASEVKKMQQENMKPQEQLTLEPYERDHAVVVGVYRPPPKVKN
Sequence of UniProt P10599 (P10599 whole entry, looked up): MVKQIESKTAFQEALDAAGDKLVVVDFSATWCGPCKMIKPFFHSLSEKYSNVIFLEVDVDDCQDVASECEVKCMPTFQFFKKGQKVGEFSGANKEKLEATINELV

Target	log2 ratio of iodoacetamide-alkyne labeling
AARS C723 (UniProt P49588)	0.264 (inactive)
CCT3 C475 (UniProt P49368)	0.185 (inactive)
NF1 C383 (UniProt P21359)	0.376 (inactive)
MAP1B C1228 (UniProt P46821)	0.169 (inactive)
SEPHS1 C31 (UniProt P49903)	0.175 (inactive)
LRPPRC C863 (UniProt P42704)	-0.00586 (inactive)
NSF C11 (UniProt P46459)	0.206 (inactive)
ENO1 C357 (UniProt P06733)	-0.0848 (inactive)
MAP4K4 C202 (UniProt O95819)	0.624 (inactive)
HSPA4L C167 (UniProt O95757)	-0.00119 (inactive)
MSH6 C1337 (UniProt P52701)	0.14 (inactive)
MKI67 C2206 (UniProt P46013)	0.603 (inactive)
LATS1 C885 (UniProt O95835)	0.423 (inactive)
ARF4 C62 (UniProt P18085)	-0.015 (inactive)
RNH1 C85 (UniProt P13489)	0.0022 (inactive)
UniProt P14618_C49	-0.193 (inactive)
MCM5 C219 (UniProt P33992)	1.34 (active)
ATP1A1 C428 (UniProt P05023)	0.234 (inactive)
CA2 C205 (UniProt P00918)	-0.11 (inactive)

Target	log2 ratio of iodoacetamide-alkyne labeling
RANBP2 C1335 (UniProt P49792)	0.226 (inactive)
FBL C268 (UniProt P22087)	0.27 (inactive)
EEF2 C651 (UniProt P13639)	0.0919 (inactive)
DCK C9 (UniProt P27707)	1.15 (active)
CCT4 C337 (UniProt P50991)	0.0635 (inactive)
MSH2 C333 (UniProt P43246)	1.16 (active)
TXN C35 (UniProt P10599)	1.14 (active)
GART C466 (UniProt P22102)	0.199 (inactive)
JUP C90 (UniProt P14923)	0.305 (inactive)
GALK1 C351 (UniProt P51570)	0.243 (inactive)
RNH1 C75 (UniProt P13489)	0.145 (inactive)
PPP2R1A C154 (UniProt P30153)	0.637 (inactive)
HNRNPM C653 (UniProt P52272)	0.0149 (inactive)
MAP1B C2088 (UniProt P46821)	0.329 (inactive)
UniProt P35568_C494	0.123 (inactive)
HSPA4L C421 (UniProt O95757)	-0.0563 (inactive)
LMNA C570 (UniProt P02545)	0.553 (inactive)
CNP C111 (UniProt P09543)	0.0267 (inactive)
